Among all 300,000 compounds or so, about 3,300 (1.1%) were called active. About 6% were inconclusive and are not listed. This excerpt belongs to a sample that is enriched for actives. A number with no mark means an inactive call.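 The calls were made as follows: active = more than half of the replicate wells show a fall in the fluorescence ratio signal beyond about 16% (limit read from the data, passing the limit was not always enough); inconclusive = exactly half of the replicate wells pass the set limit; inactive = fewer than half of replicates pass the limit.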

The test system of the experiment is Ran GTPase (GTP-bound) - importin-beta complex. Description: inhibitors of RanGTP-importin-beta interaction, primary screen, biochemical, FRET, CFP-Ran, YFP-importin-beta, homogeneous (AID 2216).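 Also: 0% = DMSO wells and 100% = Ran loaded with GDP instead of GTP.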 As to conditions: cell-free CFP-Ran/YFP-importin-beta FRET ratio; hits give high values; concentration not given here.
For `CC(OC(=O)CNC(=O)c1cccc(F)c1)C(=O)NC1CCCCC1C` (centres undefined), the inhibition (as a rule, the drop in the measured response relative to a control, in per cent) was 18.8% (active).
Regarding `Cc1ccnc(NC(=O)CNC(=O)c2ccccc2)c1`, the inhibition is 5.13%.
Under `Cc1cccn2c(=O)nc(SCC(=O)NCc3ccccc3Cl)nc12` stands -2.28%.
With `Cc1ccc(C)c(-c2nnc(NC(=O)CS(=O)(=O)c3ccccc3)o2)c1`, the inhibition is -0.829%.
Take `Cn1c(SCC(=O)c2ccccc2)ncc(C(=O)Nc2ccc(F)cc2)c1=O`: the inhibition is 0.558%.
Under `O=C(Nc1ncccc1O)c1ccc(C(=O)c2ccccc2)cc1` stands -5%; under `Cc1cc(O)c(Sc2ccccc2)c(=O)o1`, -1.75%.
To `Oc1c(CN2CCN(c3ccc(F)cc3)CC2)cc(Cl)c2cccnc12` belongs 24.8% (active); to `Cc1cc2c(cc1C)NC(c1ccccn1)C1=C(CC(C)(C)CC1=O)N2` (centres undefined), -3.07%; to `COc1ccc(C(=O)CC(=O)c2ccc(C)cc2)c(O)c1`, 2.86%.
On to `COc1ccc(CCNc2cc(N3CCN(C(=O)c4ccccc4OC)CC3)ccc2[N+](=O)[O-])cc1OC`, for which the inhibition is 3.89%.
To `COC(=O)C1=C(C)OC(N)=C(C#N)C1c1cc(OC)ccc1OC` (centres undefined) belongs -2.56%.
Regarding `Cc1ccc(-n2ncc3c(=O)n(-c4ccc(C)c(C)c4)c(-c4ccco4)nc32)cc1`, the inhibition was -0.295%.
On to `Cc1cccc(C2c3[nH]c4ccccc4c3CCN2C(=O)c2cc(-c3cccn3C)n[nH]2)n1` (centres undefined), for which the inhibition is 21.1% (active).
Under `CC(C)Nc1nnc(SC(C)C(=O)N(C)C2CCCCC2)s1` (centres undefined) stands 2.7%; under `CCS(=O)(=O)Nc1cc(C(=O)OC)ccc1C(=O)OC`, 4.57%.
Take `C[C@@H]1O[C@@H](OC[C@H]2O[C@@H](Oc3c(-c4ccc(O)cc4)oc4cc(O)cc(O)c4c3=O)[C@H](O)[C@@H](O)[C@@H]2O)[C@H](O)[C@H](O)[C@H]1O`: the inhibition was 2.8%.
For `Cc1cc(O)ccc1NC1=CC(=O)CC(C)(C)C1`, the inhibition was 18.8% (active).
`CC(Sc1nnc2c(n1)C1CCC2(C)C1(C)C)C(=O)Nc1ccccc1` (centres undefined): the inhibition was 27% (active).
On to `CCCC(C)c1nnc(NC(=O)C2CC(=O)N(c3ccc(OCC)cc3)C2)s1` (centres undefined), for which the inhibition was 18.4% (active).
For `CCOC(=O)c1c(C)oc2ccc(OCC(=O)N(CC)CC)cc12`, the inhibition was -3.75%.
For the molecule `Cc1cc(=O)[nH]c(SCc2ccc(Cl)cc2)n1`, the inhibition is 2.35%.
`CCCNC(=O)c1c(N)n(-c2ccc(S(N)(=O)=O)cc2)c2nc3ccccc3nc12`: the inhibition is 12.3%.
With `[O-][n+]1ccc(OCc2ccccc2)cc1`, the inhibition was -2.54%.
For the molecule `COc1ccc(N=C(C)c2sc3ccccc3c2O)cc1`, the inhibition was 39.4% (active).
With `Cc1noc(C)c1CSCC(=O)N(CCC(C)C)c1c(N)n(Cc2ccccc2)c(=O)[nH]c1=O`, the inhibition was -1.15%.
As to `Nc1nonc1-c1nc2ccccc2n1Cc1ccc(F)cc1`, the inhibition is 3.99%.
Take `COC(=O)c1ccc2c(C(C)(C)O)c(C(C)(C)O)[nH]c2c1`: the inhibition was 35.4% (active).
In the case of `O=C(NNC(=O)c1ccc(-c2ccccc2)cc1)Nc1ccccc1`, the inhibition is 2.69%.
As for `Cc1ccc(C(=O)NC(=S)NCCN2CCOCC2)cc1`, the inhibition is -2.12%.
Regarding `COc1ccccc1-n1ccnc(SCC(=O)NC2CCCCC2)c1=O`, the inhibition was -1.18%.
Under `CCCCCN(C(=O)CCC(=O)OCC(=O)NC1CCC(C)CC1)c1c(N)n(CCCC)c(=O)[nH]c1=O` (centres undefined) stands 10.6%; under `CCCC(=O)Nc1ccc(C(=O)N/N=C/c2ccc[nH]2)cc1`, 2.49%.
In the case of `CCOC(=O)/C(C#N)=C/c1ccc(N2CCN(Cc3ccccc3)CC2)cc1`, the inhibition was 72.8% (active).
Take `Cc1ncc(CO)c(/C=N/NC(=O)c2cccc(S(=O)(=O)N3CCCC3)c2)c1O`: the inhibition was 38.4% (active).
For `N#CC1=C(N)Oc2cc(O)ccc2C1C1CCCCC1` (centres undefined), the inhibition was 140% (active).
Take `O=C(CCCN=C1NS(=O)(=O)c2ccccc21)OCC(=O)c1ccc(F)c(F)c1`: the inhibition was 3.32%.
On to `O=S(=O)(NC1CCCCC1N1CCC(O)CC1)c1ccc(Cl)cc1` (centres undefined), for which the inhibition is 74.6% (active).
With `Cc1ccc(Nc2c3c(nc4ccccc24)CCC3)cc1`, the inhibition was 2.17%.
Consider `CC(=O)c1ccc(S(=O)(=O)NC2CC(=O)N(c3ccc4c(c3)OCCO4)C2)cc1` (centres undefined), for which the inhibition is -0.763%.
As to `Cc1ccn2c(=O)nc(SCC(=O)NCc3ccc4c(c3)OCO4)nc2c1`, the inhibition was -2.18%.
To `CCOc1ccc(-c2cc(C(=O)N/N=C/c3ccc(O)cc3)c3ccccc3n2)cc1` belongs 2.59%.
Take `COC(=O)Cc1ccc(Oc2ncc(C(F)(F)F)cc2Cl)cc1`: the inhibition is 106% (active).
To `O=C(COC(=O)CNS(=O)(=O)c1ccc(F)c(F)c1F)NC1CCCC1` belongs -1.07%; to `CC(C)c1ccc(S(=O)(=O)N2CCN(C(=O)CN3C(=O)NC(C)(c4ccccc4)C3=O)CC2)cc1` (centres undefined), 0.837%; to `CCOC(=O)N1CCN(C(=O)c2ccc(S(=O)(=O)Nc3cccc(C(F)(F)F)c3)cc2)CC1`, -0.937%.
Regarding `N#C/C(=C/c1ccc(-c2ccccc2[N+](=O)[O-])o1)C(=O)NCCN1CCCCC1`, the inhibition was 0.797%.
Take `COCCN1C2=C(COC(C)(C)C2)C(=S)NC1c1ccccc1` (centres undefined): the inhibition was 18.1% (active).
On to `O=C(/C(=C/c1cccc(Cl)c1)c1nc2ccccc2[nH]1)c1ccccc1`, for which the inhibition is 2.15%.
As to `O=C(Nc1ccc(Cl)cc1)N1CCc2[nH]c3ccccc3c2C1`, the inhibition was 29.2% (active).
To `O=C(NCc1ccc2c(c1)OCO2)c1c(O)nc2sccn2c1=O` belongs -0.147%; to `O=C(COC(=O)c1ncc(Cl)c(Cl)c1Cl)NC1CCS(=O)(=O)C1` (centres undefined), 1.31%; to `COc1ccc(C(CNC(=O)c2cccc(S(=O)(=O)Nc3ccccc3Cl)c2)N2CCOCC2)cc1` (centres undefined), 10.7%.
Consider `CCc1noc(C)c1C(=O)N1CCCC(N2CCN(c3ccc(F)cc3)CC2)C1` (centres undefined), for which the inhibition was 3.28%.
As to `C/C(=N\N)c1c(-c2ccccc2)c2cc(Br)ccc2[nH]c1=O`, the inhibition is 21.4% (active).
Consider `CCC(C)c1ccccc1N1CC(C(=O)N2CCN(S(=O)(=O)c3ccc(F)cc3)CC2)CC1=O` (centres undefined), for which the inhibition was 1.46%.
Consider `COc1cccc(N2CC(NC(=O)c3ccc4ccccc4c3)CC2=O)c1` (centres undefined), for which the inhibition was -1.06%.
As for `O=S(=O)(NC1CCCCC1N1CCCCC1)c1ccc(Cl)cc1` (centres undefined), the inhibition was 2.32%.
To `Cn1c(SCC(=O)c2ccc(F)cc2)nnc1-c1ccccn1` belongs 8.68%; to `CCOC(=O)C1(Cc2ccccc2C)CCCN(C(=O)c2ccc(COC)o2)C1` (centres undefined), -3.09%; to `Cc1ccc(-c2csc(NC(=O)C3=COCCO3)n2)cc1C`, 2.13%.
With `CCCCN1C(N)=NC[C@@H]1Cc1ccccc1`, the inhibition was -2.74%.
As to `COc1ccc2oc(C(=O)NCc3ccco3)c(C)c2c1`, the inhibition is -0.417%.
Under `COc1ccccc1CNC(=O)CSc1nc(=O)n(Cc2ccncc2)c2c1CCC2` stands -4.86%; under `O=C(Nc1ccc(N2CCCCC2)cc1)c1cc(S(=O)(=O)N2CCOCC2)ccc1F`, -0.386%; under `COc1ccc(/C=N/Nc2cc(N3CCOCC3)nc(C)n2)c(OC)c1`, -3.31%.
`O=C(Nc1cc(S(=O)(=O)N2CCOCC2)ccc1OCC(F)(F)F)c1ccc(N2CCCC2=O)cc1`: the inhibition is 5.96%.
In the case of `N=c1oc2ccccc2cc1C(=O)NCc1ccccc1`, the inhibition was 2.48%.
`COc1ccc(C)cc1NC(=O)CSc1ccc(Cl)cc1`: the inhibition was 27.5% (active).
Regarding `CN(C)/C=C1\C=C(c2ccccc2)OC1=O`, the inhibition is -3.27%.
`COc1ccc(S(=O)(=O)N2CCCCC2)cc1NC(=O)c1cc([N+](=O)[O-])ccc1N1CCOCC1`: the inhibition was 8.1%.
`O=C(c1ccc(NS(=O)(=O)c2ccc3[nH]c(=O)[nH]c3c2)cc1)N1CCCCC1`: the inhibition is 0.81%.
Consider `N#Cc1c(C(F)(F)F)cc(-c2ccccc2)nc1SCC(=O)N1CCOCC1`, for which the inhibition is 3.19%.
As for `CC(C)N(C(=O)Cn1cc(S(=O)(=O)CC(=O)N2CCOCC2)c2ccccc21)C(C)C`, the inhibition is 2.93%.
For `COc1ccc(CNC(=O)C2CCCC2)cc1`, the inhibition was -1.07%.
`Cc1ccc(C(=O)CN2C(=O)NC3(CCc4ccccc43)C2=O)c(C)c1` (centres undefined): the inhibition was -0.128%.
For the molecule `COc1ccc(NC(=O)CN(C)C(=O)Cc2coc3cc(C)c(C)cc23)cc1`, the inhibition is 0.0585%.
`Clc1cccc(Cl)c1OCCOCCNCc1ccccc1`: the inhibition was 0.589%.
As to `COc1ccc(-n2cnc3cc(C(=O)NC4CCCC4)ccc32)cc1`, the inhibition was -1.26%.
In the case of `CCc1cccc(C)c1NC(=O)COC(=O)CNC(=O)c1cccs1`, the inhibition was 0.115%.
`CCCCn1c(N)c(N(CCC(C)C)C(=O)CC2OC(=O)c3ccccc32)c(=O)[nH]c1=O` (centres undefined): the inhibition is 0.056%.
Take `COc1ccc(CCNC(=O)C(=O)NCC2CCNCC2)cc1OC`: the inhibition is 4.38%.
To `CCN(CC(=O)Nc1c(F)cccc1F)C(=O)c1ccc(-c2ccccc2)cc1` belongs -2.68%; to `CCCc1nnc(NC(=O)c2cc(OC)cc(OC)c2)s1`, 162% (active).
Under `COc1cc(OC)c(OC)cc1CN1CCN(C(=O)c2cccc3ccccc23)CC1` stands 2.06%.
To `COC(=O)c1ccc(NCC(=O)c2ccccc2)cc1` belongs 1.3%; to `CC1CCN(c2ccc(-c3ccc(NC(=O)c4ccco4)cc3)nn2)CC1`, 0.987%.
In the case of `CC(=O)Oc1ccc2c(C)c(CC(C)O)c(=O)oc2c1` (centres undefined), the inhibition was 10%.
Consider `Cc1cccc(NC(=O)N2CCCCCC2)c1C`, for which the inhibition was 2.28%.

(Values after PubChem BioAssay AID2216 (Broad Institute, 2009).)
